Each structure is given as a SMILES string. Results filed as inconclusive are left out. Calls of active or inactive are those of the source. Unless noted, calls follow the shape of the dose curve; as a rule, active = well fitted curve in the direction sought with a large enough effect; inconclusive = small, poorly fitted or top-dose-only effect, or another doubt; inactive = no such curve, though single readings can be large; an effect the other way counts as inactive or inconclusive.

Experiment [1] has as its target Lysosomal acid glucosylceramidase (Homo sapiens) (UniProt P04062). The experiment is described as follows: Glucocerebrosidase-p2 (AID 348; in the data active = potency below about 10 µM; also: potency is read from the fitted curve at half-maximal effect). To be noted: purified GBA, blue fluorogenic substrate, 40 min. An outline of the steps: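 Normal human glucocerebrosidase (0.2 nM) with blue fluorogenic substrate (80 uM final) in citrate/phosphate pH 5.9 with 10mM sodium taurocholate, 0.01% tween-20; 40 min RT, NaOH/glycine stop; fluorescence Ex 365/Em 440; AC50 from a titration from 0.6 nM upwards.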

A short description of experiment [2]: AP1 Signaling Pathway (AID 357; active = well fitted curve in either direction with a large enough effect, not every such curve was filed as active;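 also: ME-180 reporter cells stimulated with EGF at its EC50 level; % is scaled to controls: 0 for no effect and ±100 for the full control effect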). To be noted: ME-180 AP-1-bla reporter, EGF-induced, beta-lactamase ratio, 5 h; at 7.69 µM (top of the series) unless noted. The essentials:
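In this screen, ME-180 cells in Opti-MEM with 0.5% dialyzed FBS received EC50 EGF and compound titrations for 5 h. AP-1 reporter beta-lactamase was detected via CCF4 ratio, giving AC50 for positive and negative modulators.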

In experiment [3] the target is Cytochrome P450 1A2 (Homo sapiens) (UniProt P05177). The experiment is described as follows: p450-cyp1a2 (AID 410; calls by dose curve; also: potency is read from the fitted curve at half-maximal effect). The essentials: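 20nM CYP1A2, 100uM Luciferin-ME (=Km), 100mM KPO4; cpd 10 min RT; +NADPH regen, 60 min RT; stop/detect 20 min; luminescence. Normalized to furafylline 57 uM = full inhibition.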
Experiment [4] is described as follows: NFAT Signaling Pathway (AID 444; active = well fitted curve in either direction with a large enough effect, not every such curve was filed as active;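 also: carbachol stimulus at about its EC50 of 1 µM final; % is scaled to controls: 0 for no effect and ±100 for the full control effect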). To be noted: Jurkat NFAT-bla M1, carbachol, beta-lactamase ratio, 5 h; at 7.69 µM (top of the series) unless noted. The essentials:
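Jurkat cells carrying an NFAT-driven β-lactamase reporter and co-transfected muscarinic M1 receptor were treated with compound plus carbachol (1 uM final, an EC50 level) for 5 h at 37 °C. CCF4 loading followed for 1 h at RT; 460/530 nm ratio gave %activity.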

Experiment [5] in a line: Stat Signaling Pathway (AID 446; active = well fitted curve in either direction with a large enough effect, not every such curve was filed as active;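 also: ME-180 cervical cancer cells given 40 pM IL-6 alongside compound; SIE-controlled beta-lactamase reporter measured as 460/530 nm FRET emission ratio; % is scaled to controls: 0 for no effect and ±100 for the full control effect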). To be noted: ME-180 (cervical carcinoma) SIE beta-lactamase reporter, IL-6 stimulated, 5 h; at 7.69 µM (top of the series) unless noted. The essentials:
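FRET read-out (405 nm excitation, 460/530 nm emission) of a beta-lactamase reporter under a STAT-inducible element in ME-180 cervical carcinoma cells. Cells with compound receive 40 pM IL-6 for 5 h. Values are normalised to AC90 stimulation and AC90 JAK-inhibitor controls.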

For experiment [6], the target named is Glucocorticoid receptor (Homo sapiens) (UniProt P04150). The experiment is described as follows: GR-GFP Redistribution (AID 450;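 active = compounds whose dose series gives a full or clear partial fitted curve of increased nuclear translocation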; also: potency is read from the fitted curve at half-maximal effect). The settings on record: U2OS GR-GFP nuclear translocation, laser cytometry, 2 h.
Experiment [7] shares this target. In words: GR-EFC Redistribution (AID 451; calls by dose curve; also: potency is read from the fitted curve at half-maximal effect). To be noted: CHO-K1 GR-EFC translocation, beta-gal luminescence, 2 h. An outline of the steps:
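CHO-K1 cells stably expressing nuclear-localized β-gal enzyme acceptor and GR fused C-terminally to the enzyme donor fragment; ligand-driven nuclear translocation restores β-gal by complementation. Compounds titrated up to 46 uM final, 2 h at 37 °C; luminescence read.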

In experiment [8] the target is Mitogen-activated protein kinase 10 (Mus musculus) (UniProt Q61831). In words: JNK3 AlphaScreen Assay (AID 530; active = well fitted curve in either direction with a large enough effect, not every such curve was filed as active;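 also: kinase came from lysate of stimulated human HepG2 cells; signal reports phosphorylation of biotinylated GST-cJun 1-79 at Ser73 with 10 µM ATP; % is scaled to controls: 0 for no effect and ±100 for the full control effect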). An outline of the steps:
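Biotinylated GST-cJun(1-79) served as substrate for JNK3 in HepG2 lysates stimulated with IL-1beta and TNF-alpha. ATP was 10 uM final, pH 7.6. Ser73 phosphorylation was quantified by AlphaScreen (680 nm excitation).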

For experiment [9], the target named is 3',5'-cyclic-AMP phosphodiesterase 4B (Homo sapiens) (UniProt Q07343). The experiment is described as follows: qHTS Assay for Inhibitors of PDE-IV (AID 607; active = well fitted activation curve with a large enough effect in the main read-out, with a control signal flat, not every such curve was filed as active; also: % of control where 0% means no effect). The essentials: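 Cell-based read-out of cAMP via a modified cyclic nucleotide-gated channel and membrane potential dye (535/590 nm) in HEK293 cells expressing PDE4 endogenously. Compounds tested up to 22.9 uM final; 100 uM RO 20-1724 reference.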

Experiment [10] can be described thus: qHTS Assay for Lipid Storage Modulators (AID 1519; calls by dose curve). To be noted: Drosophila S3 cells, BODIPY lipid droplet/cell ratio, laser cytometry, cells loaded with oleic acid; for activity change, negative = inhibition: at 57.5 µM (top of the series). The essentials:
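Cells seeded at 5,000 per well were treated with compounds over a concentration series and loaded with oleic acid (400 uM, as added). Lipid droplet fluorescence (488 nm excitation, 500-530 nm channel) was read by laser-scanning cytometry and normalized to 20 uM Triacsin C.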

Experiment [11] has as its target Dual specificity protein kinase CLK4 (Homo sapiens) (UniProt Q9HAZ1). The experiment is described as follows: qHTS Assay for Inhibitors of CDC-like Kinase 4 (Kinase-Glo Assay) (AID 1770). Also: % is scaled to controls: 0 for no effect and ±100 for the full control effect; nearly all actives have a fitted effect of over 65% in size. An outline of the steps:
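Clk4 25 nM, RS peptide 100 uM, ATP 1 uM, pH 7.5 Tris, 10 mM MgCl2, 2.5 mM DTT; 4.5 h RT; ATP depletion read by Kinase-Glo luminescence.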

Experiment [12] has the same target. The experiment is described as follows: qHTS Assay for Inhibitors of CDC-like Kinase 4 (ADP-Glo Assay) (AID 1771). Also: % is scaled to controls: 0 for no effect and ±100 for the full control effect; nearly all actives have a fitted effect of over 70% in size. The essentials: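 25 nM Clk4, 100 uM RS peptide, 1 uM ATP (final); 2 mM MgCl2, 0.5 mM EGTA, 2.5 mM DTT, 0.01% Triton X-100; 1 hr RT. ADP-Glo readout: ATP depletion 45 min, conversion/luciferase 30 min, luminescence.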
Experiment [13] has the same target. The experiment is described as follows: qHTS Assay for Inhibitors of CDC-like Kinase 4 (ADP-FP Assay) (AID 1795).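 Also: recombinant human CLK4 phosphorylating RS repeat peptide at 1 µM ATP; % is scaled to controls: 0 for no effect and ±100 for the full control effect; nearly all actives have a fitted effect of over 60% in size.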 An outline of the steps: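 Kinase activity was followed as ADP output, converted from fluorescence polarization with a calibration curve. Reactions ran one hour at low ATP (1 uM) with RS peptide substrate.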
Experiment [14] concerns the target Ubiquitin carboxyl-terminal hydrolase 1 (Homo sapiens) (UniProt O94782). The experiment is described as follows: Inhibitors of USP1/UAF1: Pilot qHTS (AID 504865). Also: nearly all actives have a fitted effect of over 35% in size. Also: potency is read from the fitted curve at half-maximal effect. The essentials:
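Enzyme-free wells gave the negative control, while test wells held 1nM USP1/UAF1 preincubated with compound for 15 min at room temperature. Ub-Rho at 150nM final started the reaction, and fluorescence at 480/540 nm was recorded kinetically.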

The nature of experiment [15]: Primary qHTS for small molecule stabilizers of the endoplasmic reticulum resident proteome: Secreted ER Calcium Modulated Protein (SERCaMP) assay (AID 1508630). Also: % is scaled to controls: 0 for no effect and ±100 for the full control effect. The essentials: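 The SH-SY5Y reporter protocol was run at 3 concentrations up to 38.3 uM (primary) or 11 concentrations (follow-up): 16 h compound, 100 nM thapsigargin for 4 h, then extracellular luciferase luminescence.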

Experiment [16] deals with Cytochrome P450 3A4 (Homo sapiens) (UniProt P08684). The experiment is described as follows: qHTS Assay for Activators of Cytochrome P450 3A4 (AID 885). Also: nearly all actives have a fitted effect of over 65% in size. The essentials: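 Luminescent readout of luciferin formed from 25 uM Luciferin-PPXE (KM level) by 20 nM CYP3A4 in 200 mM KPO4, with 60 min NADPH-driven reaction at room temperature after 10 min compound exposure. Ketoconazole (57 uM) defined 100% inhibition.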

Experiment [17] deals with Rap guanine nucleotide exchange factor 3 (Homo sapiens) (UniProt O95398). The experiment is described as follows: Confirmatory qHTS for agonist of cAMP-regulated guanine nucleotide exchange factor 3 (EPAC1) (AID 1645881).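 Also: EPAC1 catalysed release of BODIPY-GDP from Rap1B seen as fluorescence loss; nearly all actives have a fitted effect of over 75% in size.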
For experiment [18], the target named is Rap guanine nucleotide exchange factor 4 (Homo sapiens) (UniProt Q8WZA2). The experiment is described as follows: Confirmatory qHTS for antagonist of cAMP-regulated guanine nucleotide exchange factor 4 (EPAC2) (AID 1645885). Also: potency is read from the fitted curve at half-maximal effect; nearly all actives have a fitted effect of over 25% in size.
Setting [19] is: measured here: cell count channel max response.
Setting [20] is: measured here: lipid channel max response.

Sequence of Lysosomal acid glucosylceramidase (Homo sapiens) (P04062 whole entry, looked up): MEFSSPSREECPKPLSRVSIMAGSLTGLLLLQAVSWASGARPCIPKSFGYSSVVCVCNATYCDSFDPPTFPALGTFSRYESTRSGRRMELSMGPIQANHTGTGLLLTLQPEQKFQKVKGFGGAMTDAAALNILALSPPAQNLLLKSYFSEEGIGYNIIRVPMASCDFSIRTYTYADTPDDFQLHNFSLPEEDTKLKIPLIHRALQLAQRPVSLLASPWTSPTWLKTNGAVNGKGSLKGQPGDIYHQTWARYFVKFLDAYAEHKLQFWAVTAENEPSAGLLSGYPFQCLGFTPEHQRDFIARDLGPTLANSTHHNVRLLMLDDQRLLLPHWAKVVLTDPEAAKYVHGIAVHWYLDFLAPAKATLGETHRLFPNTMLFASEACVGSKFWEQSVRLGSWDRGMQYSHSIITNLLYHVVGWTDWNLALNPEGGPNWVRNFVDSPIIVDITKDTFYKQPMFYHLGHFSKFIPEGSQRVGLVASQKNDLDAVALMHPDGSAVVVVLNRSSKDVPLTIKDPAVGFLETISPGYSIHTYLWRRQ
Sequence of Glucocorticoid receptor (Homo sapiens) (P04150 whole entry, looked up): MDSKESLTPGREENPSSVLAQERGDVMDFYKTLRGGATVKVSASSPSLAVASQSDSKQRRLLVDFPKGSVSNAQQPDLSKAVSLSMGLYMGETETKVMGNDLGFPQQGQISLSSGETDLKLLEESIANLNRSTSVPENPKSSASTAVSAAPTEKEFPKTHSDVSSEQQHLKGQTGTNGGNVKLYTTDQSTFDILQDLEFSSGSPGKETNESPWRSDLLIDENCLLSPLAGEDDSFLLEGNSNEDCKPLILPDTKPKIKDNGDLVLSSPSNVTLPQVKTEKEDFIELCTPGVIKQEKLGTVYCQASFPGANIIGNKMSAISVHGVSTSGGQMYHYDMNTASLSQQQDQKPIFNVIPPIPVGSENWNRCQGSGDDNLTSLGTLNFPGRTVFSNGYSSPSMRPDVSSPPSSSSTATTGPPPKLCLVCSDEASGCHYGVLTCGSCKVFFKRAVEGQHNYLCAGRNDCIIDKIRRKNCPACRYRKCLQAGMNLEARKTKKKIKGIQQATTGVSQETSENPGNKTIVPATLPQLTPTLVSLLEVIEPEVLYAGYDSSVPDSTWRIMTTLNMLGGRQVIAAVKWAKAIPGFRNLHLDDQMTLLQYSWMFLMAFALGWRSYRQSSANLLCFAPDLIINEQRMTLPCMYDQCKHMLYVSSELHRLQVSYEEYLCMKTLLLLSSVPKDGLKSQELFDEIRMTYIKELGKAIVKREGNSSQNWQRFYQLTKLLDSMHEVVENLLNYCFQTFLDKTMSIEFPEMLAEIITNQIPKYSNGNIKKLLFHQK
Sequence of Ubiquitin carboxyl-terminal hydrolase 1 (Homo sapiens) (O94782 whole entry, looked up): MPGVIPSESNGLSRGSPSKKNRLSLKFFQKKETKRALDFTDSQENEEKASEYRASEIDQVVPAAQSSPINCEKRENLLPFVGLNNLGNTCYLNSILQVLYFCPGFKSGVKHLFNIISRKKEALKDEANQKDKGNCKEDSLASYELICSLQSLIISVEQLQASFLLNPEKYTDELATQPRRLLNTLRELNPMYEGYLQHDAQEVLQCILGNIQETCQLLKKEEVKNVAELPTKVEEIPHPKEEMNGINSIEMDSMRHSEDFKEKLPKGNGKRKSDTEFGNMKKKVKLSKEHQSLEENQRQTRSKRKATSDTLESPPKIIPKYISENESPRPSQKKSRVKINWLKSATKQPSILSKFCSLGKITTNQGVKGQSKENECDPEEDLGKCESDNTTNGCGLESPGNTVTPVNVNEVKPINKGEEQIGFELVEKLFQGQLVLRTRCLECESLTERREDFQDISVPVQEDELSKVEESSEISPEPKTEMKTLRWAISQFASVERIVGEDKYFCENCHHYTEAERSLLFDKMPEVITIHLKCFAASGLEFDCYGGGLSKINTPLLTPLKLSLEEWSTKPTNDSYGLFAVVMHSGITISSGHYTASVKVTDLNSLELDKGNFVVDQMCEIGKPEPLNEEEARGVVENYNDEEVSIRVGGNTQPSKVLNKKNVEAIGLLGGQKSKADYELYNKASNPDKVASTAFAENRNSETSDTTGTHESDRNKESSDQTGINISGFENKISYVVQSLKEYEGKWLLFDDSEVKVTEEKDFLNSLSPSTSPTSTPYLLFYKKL
Sequence of Cytochrome P450 1A2 (Homo sapiens) (P05177 whole entry, looked up): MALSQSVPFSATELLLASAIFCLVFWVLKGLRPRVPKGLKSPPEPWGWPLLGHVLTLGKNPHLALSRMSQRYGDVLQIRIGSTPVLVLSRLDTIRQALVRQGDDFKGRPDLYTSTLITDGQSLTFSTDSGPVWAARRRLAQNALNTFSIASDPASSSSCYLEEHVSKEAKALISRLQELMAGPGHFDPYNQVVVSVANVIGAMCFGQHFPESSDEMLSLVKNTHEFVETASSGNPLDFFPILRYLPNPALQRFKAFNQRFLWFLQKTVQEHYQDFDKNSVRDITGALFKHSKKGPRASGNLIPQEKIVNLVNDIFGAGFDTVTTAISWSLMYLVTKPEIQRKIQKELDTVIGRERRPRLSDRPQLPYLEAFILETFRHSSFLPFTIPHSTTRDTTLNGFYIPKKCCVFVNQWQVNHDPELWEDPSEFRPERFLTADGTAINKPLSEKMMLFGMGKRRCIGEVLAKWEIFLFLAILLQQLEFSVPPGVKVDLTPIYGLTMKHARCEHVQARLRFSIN
Sequence of Dual specificity protein kinase CLK4 (Homo sapiens) (Q9HAZ1 whole entry, looked up): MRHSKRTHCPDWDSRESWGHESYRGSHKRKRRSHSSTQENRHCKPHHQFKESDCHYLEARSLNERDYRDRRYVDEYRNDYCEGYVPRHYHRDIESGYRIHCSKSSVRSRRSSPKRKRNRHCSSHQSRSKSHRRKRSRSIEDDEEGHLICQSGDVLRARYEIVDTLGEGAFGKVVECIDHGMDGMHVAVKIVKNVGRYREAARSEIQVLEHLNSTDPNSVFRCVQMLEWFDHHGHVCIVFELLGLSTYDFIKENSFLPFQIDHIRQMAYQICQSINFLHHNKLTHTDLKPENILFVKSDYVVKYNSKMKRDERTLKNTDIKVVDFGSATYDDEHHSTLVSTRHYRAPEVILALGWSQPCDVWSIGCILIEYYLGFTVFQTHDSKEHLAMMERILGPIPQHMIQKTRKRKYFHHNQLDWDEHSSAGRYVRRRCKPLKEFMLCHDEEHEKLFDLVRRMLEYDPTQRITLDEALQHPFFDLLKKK
Sequence of 3',5'-cyclic-AMP phosphodiesterase 4B (Homo sapiens) (Q07343 whole entry, looked up): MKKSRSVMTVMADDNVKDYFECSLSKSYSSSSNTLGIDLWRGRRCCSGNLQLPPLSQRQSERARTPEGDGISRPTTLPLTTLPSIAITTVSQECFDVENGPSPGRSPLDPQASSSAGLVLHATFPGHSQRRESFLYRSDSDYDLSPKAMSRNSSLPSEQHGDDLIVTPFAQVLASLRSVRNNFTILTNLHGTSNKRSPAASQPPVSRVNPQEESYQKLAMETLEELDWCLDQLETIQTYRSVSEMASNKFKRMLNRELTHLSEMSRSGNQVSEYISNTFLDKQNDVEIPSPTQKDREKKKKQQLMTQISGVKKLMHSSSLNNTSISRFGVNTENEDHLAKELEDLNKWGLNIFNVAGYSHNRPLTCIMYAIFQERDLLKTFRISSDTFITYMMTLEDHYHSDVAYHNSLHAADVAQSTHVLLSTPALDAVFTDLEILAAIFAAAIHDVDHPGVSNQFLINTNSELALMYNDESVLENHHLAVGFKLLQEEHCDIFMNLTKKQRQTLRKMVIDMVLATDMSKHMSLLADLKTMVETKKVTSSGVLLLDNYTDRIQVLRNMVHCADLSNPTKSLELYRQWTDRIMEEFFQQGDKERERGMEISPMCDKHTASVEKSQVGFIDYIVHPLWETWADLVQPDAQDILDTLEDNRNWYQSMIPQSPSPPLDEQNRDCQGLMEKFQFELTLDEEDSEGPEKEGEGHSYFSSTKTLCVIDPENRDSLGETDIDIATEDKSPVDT
Sequence of Rap guanine nucleotide exchange factor 4 (Homo sapiens) (Q8WZA2 whole entry, looked up): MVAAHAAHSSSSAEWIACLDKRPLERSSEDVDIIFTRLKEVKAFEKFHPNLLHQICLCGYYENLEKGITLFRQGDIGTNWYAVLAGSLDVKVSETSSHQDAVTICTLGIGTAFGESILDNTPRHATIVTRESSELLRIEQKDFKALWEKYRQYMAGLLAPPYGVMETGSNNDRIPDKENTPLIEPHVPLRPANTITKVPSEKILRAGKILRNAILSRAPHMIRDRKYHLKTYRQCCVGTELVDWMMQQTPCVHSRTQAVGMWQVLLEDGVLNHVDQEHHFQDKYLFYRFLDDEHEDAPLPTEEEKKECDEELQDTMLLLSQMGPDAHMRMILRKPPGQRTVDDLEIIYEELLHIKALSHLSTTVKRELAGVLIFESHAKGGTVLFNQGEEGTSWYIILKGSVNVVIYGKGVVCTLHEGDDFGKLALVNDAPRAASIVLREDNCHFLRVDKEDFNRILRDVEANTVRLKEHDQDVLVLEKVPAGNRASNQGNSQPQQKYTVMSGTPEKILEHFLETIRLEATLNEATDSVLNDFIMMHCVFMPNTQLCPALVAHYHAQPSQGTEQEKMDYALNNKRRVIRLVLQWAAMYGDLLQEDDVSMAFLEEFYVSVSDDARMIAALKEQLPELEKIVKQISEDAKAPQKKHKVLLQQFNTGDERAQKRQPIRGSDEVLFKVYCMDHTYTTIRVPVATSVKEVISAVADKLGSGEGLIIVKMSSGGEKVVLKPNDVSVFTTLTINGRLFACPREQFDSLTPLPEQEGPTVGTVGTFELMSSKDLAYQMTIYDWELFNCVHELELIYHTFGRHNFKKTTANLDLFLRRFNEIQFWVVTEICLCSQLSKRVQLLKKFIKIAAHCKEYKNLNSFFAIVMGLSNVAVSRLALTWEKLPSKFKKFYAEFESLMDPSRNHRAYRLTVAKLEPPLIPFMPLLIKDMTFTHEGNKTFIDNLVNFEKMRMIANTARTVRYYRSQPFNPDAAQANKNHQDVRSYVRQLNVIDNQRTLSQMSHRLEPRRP

Consider `COc1ncc2nc(-c3ccccc3)c(=O)n(C)c2n1`, for which the Potency in experiment [1] is > 11.4 µM (inactive); in [3] it was 1.58 µM (active); in experiment [6], > 9.22 µM (inactive); in [7], > 46 µM (inactive). Moreover, the figures for the activity change, negative = inhibition in experiment [2], in experiment [4] and in experiment [10] were -19.1% (inactive), 11.3% (inactive) and 6.24% (inactive), respectively. Further, the activity, negative = inhibition in [5] is -14.9% (inactive). In addition, in experiment [8], the outcome was inactive. Moreover, the Potency entry in experiment [9], in experiment [11], in experiment [12], in experiment [13], in experiment [14] and in experiment [15] was “inactive” throughout. In addition, the figures for the max response in experiment [10] (setting [19]) and in experiment [10] (setting [20]) were 20% and 24.3%, respectively.
As for `Cc1noc(C)c1-c1cc(N(C)Cc2ccco2)ncn1`, the Potency in experiment [1] is > 11.4 µM (inactive); in experiment [3], 3.16 µM (active); in experiment [6], > 46 µM (inactive); in [7], > 46 µM (inactive). Besides, the activity change, negative = inhibition in experiment [2] is 1.26% (inactive); in experiment [4], -16% (inactive); in [10], 2.86% (inactive). Moreover, the activity, negative = inhibition in experiment [5] was 6.33% (inactive). The molecule was classed as inactive in [8]. The Potency result in [9], in [11], in experiment [12], in experiment [13], in [14] and in experiment [15] was “inactive” throughout. Also, the max response came to 13.8% in [10] (setting [19]) and 17.9% in experiment [10] (setting [20]).
Regarding `CC(C)=CCC1=C(O)c2ccccc2C(=O)C1=O`, the activity change, negative = inhibition in experiment [10] is -0.846% (inactive). Also, the max response was -0.752% in [10] (setting [19]) and 0.642% in experiment [10] (setting [20]). In addition, in [14], the Potency is 35.5 µM (active). Moreover, the Potency result in [15] was “inactive”.
As to `COc1ccc(-n2c(=O)c(-c3cn(C)c4ccccc34)nc3cnc(N4CCOCC4)nc32)cc1`, the Potency is > 11.4 µM (inactive) in [1], 31.6 µM (active) in [3], > 9.22 µM (inactive) in [6] and > 46 µM (inactive) in experiment [7]. For the same molecule, the results for the activity change, negative = inhibition in experiment [2], in experiment [4] and in experiment [10] were 11.1% (inactive), -2.62% (inactive) and 7.4% (inactive), respectively. The activity, negative = inhibition in experiment [5] is 3.33% (inactive). In [8], the molecule was called inactive. Further, the max response in experiment [10] (setting [19]) was 4.27%; in experiment [10] (setting [20]) it was 9.94%. The Potency entry in [11], in experiment [12], in experiment [13], in experiment [14] and in [15] was “inactive” in each case.
Turning to `CN(C)c1ncc2nc(-c3ccc(F)cc3)c(=O)n(Cc3cccs3)c2n1`, the Potency in experiment [1] is > 11.4 µM (inactive); in experiment [3] it was 1 µM (active); in [6], > 9.22 µM (inactive); in experiment [7], > 46 µM (inactive). The activity change, negative = inhibition in [2] is 14.3% (inactive); in [4] it was 5.02% (inactive); in experiment [10] it was 2.1% (inactive). Moreover, the activity, negative = inhibition in experiment [5] was -1.13% (inactive). Also, the max response in experiment [10] (setting [19]) came to 26.1%; in experiment [10] (setting [20]) it was 28%. The Potency entry in [11], in experiment [12], in [13], in experiment [14] and in experiment [15] was “inactive” each time.
Take `COc1ccccc1CNc1ccnc(-c2ccc3c(c2)OCO3)n1`: the activity change, negative = inhibition in experiment [2] was -17.7% (inactive); in experiment [4] it was -13.2% (inactive); in experiment [10] it was 9.28% (inactive). Further, the Potency is 0.631 µM (active) in [3], > 46 µM (inactive) in [6], > 46 µM (inactive) in experiment [7] and 17.5 µM (active) in experiment [18]. Besides, the activity, negative = inhibition in [5] was -21.3% (inactive). In addition, the molecule was called inactive in experiment [8] and in [17]. Besides, the Potency result in experiment [16] and in [15] was “inactive” each time. In addition, the results for the max response in [10] (setting [19]) and in [10] (setting [20]) were -12.3% and -4.95%, respectively.

The record behind these values is PubChem BioAssay (NCATS).
